The list is not random: actives were taken first. Their share in the collection is about 19%.
TDP1 cell CPT – DT40-hTDP1 cell growth loss with CPT; chicken DT40 Tdp1-/-;hTDP1 cells + 20 nM CPT, ATP luminescence, 48 h; actives 12% (n = 420,000); Potency, µM (top dose mostly 46.2 µM), without a hit: top-dose activity change, negative = growth inhibition, actives largely listed as inhibitors; further: potency means the concentration at half of the fitted maximal effect; nearly all actives have a fitted effect of over 55% in size
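Chicken DT40 Tdp1-/- cells stably complemented with human TDP1 were seeded at 400 cells/well in medium containing 20 nM camptothecin, exposed to pin-transferred compounds, and grown at 37 °C for at least 48 hr. Viability was read as ATP luminescence.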
IL-1B inflam inh – inhibitors of inflammasome signaling (IL-1 beta secretion) | AID 743279 | THP-1 LPS/ATP IL-1B secretion, AlphaLISA, 16 h; stronger effect = lower value | actives 4.7% (n = 360,000) | activity change, % at 57.5 µM; in the data active means activity change below about -50%; inconclusive means mostly about -30% to -49%
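THP-1 cells pretreated 1 hr with compounds (up to 57.5 uM final), then stimulated with LPS (250 ng/mL final) plus ATP (1.25 mM final); secreted IL-1B measured by AlphaLISA after 16 hr, decreased signal indicating inhibition.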
HT1080 IDH1KD tx – kills HT-1080 cells with IDH1 knockdown | HT-1080 IDH1 knockdown viability, ATP luminescence, 48 h | Potency, µM (titrated, usually from 46.1 µM), for the others: top-dose activity, negative = toxicity, hits mostly cytotoxic | actives 2% (n = 360,000) | AID 686971;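 further: potency means the concentration at half of the fitted maximal effect; 0% = DMSO wells and -100% = cell-free medium wells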
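HT-1080-IDH1KD cells (IDH1 knocked down), 750/well in RPMI with 5% FBS, treated with compound 48 h at 37 degrees C. Viability by CellTiter-Glo luminescence, normalised to DMSO and no-cell wells; concentration-response curves classed.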
HT1080-NT tox – kills 2HG-producing HT-1080-NT fibrosarcoma cells. HT-1080-NT fibrosarcoma viability, CellTiter-Glo ATP luminescence, 48 h. actives 1.6% (n = 360,000). AID 686970. Potency, µM (series often up to 46.1 µM), for inactives: top-dose activity, negative = less viability, usual class: cytotoxic;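 further: NT is the 2HG producing partner of a matched IDH1 knockdown line; potency means the concentration at half of the fitted maximal effect; 0% = DMSO-treated cells and -100% = media-only wells without cells; nearly all actives have a fitted effect of over 55% in size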
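750 cells/well, RPMI + 5% FBS; 2 h settle, compound pin-transfer, 48 h at 37 degrees C. CellTiter-Glo 10 min RT, luminescence. Normalized to DMSO and media-only wells.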
DT40 TDP1 no CPT – qHTS for Inhibitors of human tyrosyl-DNA phosphodiesterase 1 (TDP1): qHTS in cells in absence of CPT | DT40 Tdp1-/- hTDP1 cells, no CPT, ATP luminescence, 48 h | Potency, µM (highest dose often 46.2 µM), inactives show at the top dose activity change, negative = growth inhibition, most hits filed as inhibitors | actives 15% (n = 420,000); further: potency means the concentration at half of the fitted maximal effect; nearly all actives have a fitted effect of over 55% in size
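Growth of hTDP1-complemented DT40 Tdp1-knockout cells is measured by ATP luminescence after at least 48 hr compound exposure at 37 °C, with DMSO substituting for the 20 nM CPT used in the parallel screen.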
Numbers without * were called inactive; ? = inconclusive; nt = no result given; [ ] = another dose, or the depositor's remark. Unless noted, the call rests on the fitted dose curve; in most records, active means well fitted curve in the direction sought with a large enough effect; inconclusive means small, poorly fitted or top-dose-only effect, or another doubt; inactive means no such curve, though single readings can be large; an effect the other way counts as inactive or inconclusive. Unless noted, on the % scale 0 is the no-effect control and ±100 the full control effect.

SMILES | TDP1 cell CPT | IL-1B inflam inh | HT1080 IDH1KD tx | HT1080-NT tox | DT40 TDP1 no CPT
COc1ccccc1C(=O)NCC(=O)OC(C)C(=O)N1CCOCC1 (stereo unspecified) | 6% | -8 | 15% | 9% | -4%
COc1ccccc1Nc1ncnc2ccc(C)cc12 | -4% | 3 | 4% | -3% | ?
O=C(NCc1cccc(C(F)(F)F)c1)c1c[nH]c(=O)s1 | -5% | 15 | -18% | -4% | -24%
CCOc1cc2[nH]c(=O)n(Cc3ccc(C(=O)N4CCN(c5cccc(Cl)c5)CC4)cc3)c(=O)c2cc1OCC | 3.7µM* | nt | nt | nt | 2.6µM*
CCc1ccc(-c2ccc(SCC(=O)NCC3CCCO3)nn2)cc1 (stereo unspecified) | 20% | -4 | -11% | -14% | -11%
COc1ccc(S(=O)(=O)N2CCC(C(=O)NC3CCCCC3)CC2)cc1OC | -21% | 1 | -3% | -5% | -14%
O=C(c1cccc(Cl)c1)N1CCN(C(=O)c2ccccc2F)CC1 | -28% | -7 | 16% | 25% | -2%
O=C(Nc1ccc(-n2cnnn2)cc1)C1CCCN1C(=O)Nc1ccc(Br)cc1 (stereo unspecified) | 2% | -58* | -7% | -11% | ?
COc1ccc(CNC(=O)Cc2csc3nc(-c4ccc(C)cc4)cn23)cc1 | -24% | nt | nt | nt | -22%
Cn1c(SCc2ccccn2)nc2c1c(=O)[nH]c(=O)n2C | -6% | 9 | 14% | 17% | 7%
Cc1ccccc1CCNC(=O)C1CC(O)CN1C(=O)Nc1ccccc1 (stereo unspecified) | -16% | -1 | 19% | 20% | ?
COC(=O)c1ccc(NC(=O)CSc2nc3ncccc3[nH]2)cc1 | -21% | 22 | -5% | -2% | 21µM*
CC(=O)N1CCCC1c1nc2ccccc2n1Cc1cccc(Cl)c1 (stereo unspecified) | -22% | nt | nt | nt | ?
COCCN1C[C@@H](CO)O[C@@H](n2cnc3c(NC4CCCC4)ncnc32)C1 | -4% | -8 | 22% | 23% | -8%
COc1ccc(NC(=O)Nc2cccs2)cn1 | 13µM* | -6 | 6% | 12% | 18µM*
CC/C=C/C(=O)N1CC2(CC(c3cccc(NC(=O)COc4ccc(Cl)cc4)c3)=NO2)C[C@H]1C(N)=O (stereo partly specified) | 29µM* | ? | -2% | 0% | ?
Cc1cc(C(C)(C)C)oc1C(=O)N(CC(=O)NC1CCCC1)c1c(C)cccc1C | 12µM* | -27 | ? | ? | 5.2µM*
CC1(C)CC(=O)C2=C(C1)Oc1ncn(CCCO)c(=N)c1C2c1ccccc1 (stereo unspecified) | -13% | -15 | 2% | -2% | 2%
COc1ccc(C2=Nn3c(nnc3-c3ccccc3OC)SC2)cc1OC | 0.0052µM* | 1 | ? | 0.46µM* | 0.0058µM*
CCN(C(=O)c1ccc(S(=O)(=O)N2CCC(C)CC2)cc1)C1CCS(=O)(=O)C1 (stereo unspecified) | -18% | -2 | -5% | -11% | -11%
CC(=O)c1cccc(NC(=O)C(=O)Nc2cccc3ccccc23)c1 | -9% | -10 | -9% | -13% | -22%
CNC[C@@H]1OCc2ccccc2-c2c(n(C)c3ccccc23)C(=O)N([C@H](C)CO)C[C@@H]1C | ? | -18 | 2% | -21% | 18µM*
CCCNC(=O)C1(C)CCCN(C(=O)c2ccccc2OC(F)(F)F)C1 (stereo unspecified) | 11% | 6 | 11% | 29% | -17%
CCCCCCCCCCCCCCCC(O)C[N+](C)(C)CCO (stereo unspecified) | 5.2µM* | -76* | -2% | 7% | 3.3µM*
CCCCCCSc1ccc(-c2nc3ccc(C)cn3c2NC2CCCCC2)cc1 | 16µM* | -20 | 1% | 1% | 18µM*
SMILES | TDP1 cell CPT | IL-1B inflam inh | HT1080 IDH1KD tx | HT1080-NT tox | DT40 TDP1 no CPT
Cc1ccc(-c2nnnn2C2C/C(=N\NC(N)=S)C3OCC2O3)cc1 (stereo unspecified) | 6% | 9 | 2% | 1% | 20%
CC1(C)C(=O)N(CC(=O)Nc2ccc(Cl)cc2)c2ccccc21 | -5% | nt | nt | nt | -3%
Cc1cccc2c(Nc3ccc4c(c3)OCO4)nc(CN3CCC(N4CCCCC4)CC3)nc12 | 15µM* | nt | nt | nt | 21µM*
COC(=O)C1=C/C=C\CN(C(c2ccccc2)c2ccccc2)/C=C\1C(=O)OC | ? | 13 | -6% | -9% | 21µM*
O=C(Nc1nnc(SCc2ccc(F)cc2)s1)c1ccccn1 | 2.6µM* | 0 | ? | ? | 5.2µM*
COc1cc(-c2cc(OC)c3c(C)oc(C)c3c(=O)c2)ccc1OC(=O)c1cccc(C)c1 | 23µM* | nt | nt | nt | 13µM*
Cc1cc(C)c(S(=O)(=O)Nc2cnc3ccccc3c2)c(C)c1 | ? | -73* | -12% | -20% | ?
CCOC(=O)C1=CCN(S(=O)(=O)c2ccc(C)cc2)C1c1ccc(CC)cc1 (stereo unspecified) | ? | 0 | ? | ? | 18µM*
COc1ccccc1CNC(=O)c1c(-c2ccccc2Cl)noc1C | ? | 14 | 5% | -3% | ?
CCCC1=Nc2cc(C(=O)NCc3ccc(OC)cc3)ccc2Sc2ccc(C)cc21 | 15µM* | nt | nt | nt | 9.2µM*
O=C(Nc1ccccn1)[C@@H]1CCC(=O)N1C(=O)OCc1ccccc1 | -4% | 1 | 6% | 4% | 4%
COc1cccc(-c2ccc(SCC(=O)NC3CCCC3)nn2)c1 | -10% | 20 | 9% | 6% | -9%
Oc1ccc(N2CCN(c3nnnn3-c3ccccc3)CC2)cc1 | ? | 3 | -19% | -11% | 21µM*
CC(=O)N/C(=C\c1cccc([N+](=O)[O-])c1)C(=O)NC1CCCCC1 | 3% | 6 | 18% | 10% | -28%
Cc1ccsc1C(=O)N1CCCC(CO)(Cc2ccccc2)C1 (stereo unspecified) | ? | 52 | 1% | -3% | -24%
COc1cc(O)c(C(=O)O)c(O)c1 | -2% | nt | nt | nt | -1%
CCOC(=O)CSc1ccc(-c2nc3ccccc3[nH]2)cn1 | ? | -82* | -23% | -20% | ?
Cc1ccc(C)c(CSc2nc3ccncc3n2Cc2nc(-c3ccccc3Cl)oc2C)c1 | 21µM* | nt | nt | nt | ?
COc1ccc(C(=O)O/N=C(\N)c2ccccc2)cc1 | -17% | -1 | ? | ? | -23%
Cc1ccc(NC2=C(Cl)C(=O)OC2OC(=O)c2ccco2)cc1 (stereo unspecified) | ? | -13 | 10µM* | ? | 16µM*

Compound activity as filed in PubChem BioAssay.
